# Reference: PubChem BioAssay (Tox21)
# “And” between values parts separate entries of the source, which are not always exact repeats. Equal values may be shown once. A number with no mark means an inactive call. Results filed as inconclusive are left out. A call without a number means that no potency is given here. The source made the active and inactive calls. The call rests on the fitted dose curve.
# Experiments:
# [1] = target: Acetylcholinesterase (Homo sapiens) (UniProt P22303); assay: Acetylcholinesterase (AChE) small molecule antagonists: enzyme-based qHTS assay (AID 1347397); conditions: Potency: AChE enzyme activity inhibition; outcome: AChE enzyme activity inhibition; further: nearly all actives have a fitted effect of over 55% in size; further: potency means the concentration at half of the fitted maximal effect
# Sequence of Acetylcholinesterase (Homo sapiens) (P22303 whole entry, looked up): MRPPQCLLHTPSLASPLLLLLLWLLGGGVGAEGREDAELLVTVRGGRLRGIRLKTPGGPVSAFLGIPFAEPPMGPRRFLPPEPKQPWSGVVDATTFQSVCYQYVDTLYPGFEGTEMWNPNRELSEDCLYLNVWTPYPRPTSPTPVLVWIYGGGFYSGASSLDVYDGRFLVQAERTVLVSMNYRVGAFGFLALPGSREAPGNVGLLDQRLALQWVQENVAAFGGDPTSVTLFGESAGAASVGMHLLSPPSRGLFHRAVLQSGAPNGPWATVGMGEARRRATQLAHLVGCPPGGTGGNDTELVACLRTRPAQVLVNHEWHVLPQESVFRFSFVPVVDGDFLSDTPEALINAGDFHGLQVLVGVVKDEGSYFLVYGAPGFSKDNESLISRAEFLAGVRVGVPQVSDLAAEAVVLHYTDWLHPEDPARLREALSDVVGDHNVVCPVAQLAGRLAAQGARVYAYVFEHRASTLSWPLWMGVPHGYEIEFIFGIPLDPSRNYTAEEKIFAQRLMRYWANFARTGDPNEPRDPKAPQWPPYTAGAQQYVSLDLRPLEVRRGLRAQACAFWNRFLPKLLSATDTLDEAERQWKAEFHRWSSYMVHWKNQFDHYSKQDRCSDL
# Procedure, shortened: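 In this quantitative HTS, compounds from the Tox21 10K collection were preincubated 30 min at ambient temperature with recombinant human AChE dispensed at 50 mU/mL. Hydrolysis of acetylthiocholine was then followed for 10 min by DTNB colour development.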
# [2] = target: Acetylcholinesterase (Homo sapiens) (UniProt P22303); assay: Acetylcholinesterase (AChE) small molecule antagonists: fluorescence cell-based qHTS assay (AID 1347398); conditions: Potency: AChE activity; outcome: AChE activity; further: nearly all actives have a fitted effect of over 50% in size; further: potency means the concentration at half of the fitted maximal effect
# Procedure, shortened: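 Cells (SH-SY5Y) attached overnight, were dosed with compound or DMSO vehicle for 30 min at 37 C, and then incubated 40 min at room temperature with acetylthiocholine and Thiolite Green; green fluorescence indexed AChE activity.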
# [3] = target: Acetylcholinesterase (Homo sapiens) (UniProt P22303); assay: Acetylcholinesterase (AChE) small molecule antagonists: enzyme-based qHTS assay with human liver microsomes (AID 1347399); conditions: Potency: qHTS inhibition; outcome: qHTS inhibition; further: nearly all actives have a fitted effect of over 60% in size
# Procedure, shortened: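 Recombinant human AChE (50 mU/mL in the enzyme mix) and human liver microsomes (0.25 mg/mL final) were preincubated with compound and NADPH (0.25 mg/mL final) for 30 min at 37 C. Acetylthiocholine/DTNB was then added; thiocholine was read colorimetrically after 10 min at room temperature.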
SMILES,Potency [1],Potency [2],Potency [3]
COC(=O)CC(C(C)=O)C(=O)OC (centres undefined),inactive,inactive,–
CCCOC(=O)c1c(Cl)c(Cl)c(Cl)c(Cl)c1C(=O)OCCC,inactive,inactive,inactive
CCN1CCCC1CNC(=O)c1cc(S(N)(=O)=O)ccc1OC (centres undefined),inactive,inactive,inactive
Cc1cccc(N(C)C(=S)Oc2ccc3c(c2)CCC3)c1,inactive,inactive,inactive
O=C(O)c1cccc(Cl)n1,inactive,inactive,inactive
O=C(O)C1(C(=O)Nc2ccc(Cl)cc2Cl)CC1,inactive,inactive,inactive
CCO[Si](CCCSSSSCCC[Si](OCC)(OCC)OCC)(OCC)OCC,inactive,inactive,inactive
CCCCCC(=O)CC,inactive,inactive,inactive
CC(C(=O)O)c1ccc(C(=O)c2ccccc2)s1 (centres undefined),inactive,inactive,inactive
COc1cc(-c2ccc(N=C=O)c(OC)c2)ccc1N=C=O,inactive,inactive,inactive
CCCCCCCCCCCCCC[P+](CCCC)(CCCC)CCCC,31.6 µM (active) and 39.9 µM (active),35.4 µM (active) and 63.3 µM (active),inactive
CCCCCCOC(=O)C(C)CC (centres undefined),inactive,inactive,inactive
Cc1c(C)c([N+](=O)[O-])c(C(C)(C)C)c([N+](=O)[O-])c1C,inactive,inactive,inactive
O=S1OCCO1,inactive,inactive,inactive
CC(C)(C)c1ccccc1,inactive,inactive,inactive
CCCCC,inactive,inactive,inactive
COc1cccc2c1C(=O)c1c(O)c3c(c(O)c1C2=O)C[C@@](O)(C(=O)CO)C[C@@H]3O[C@H]1C[C@H](N)[C@H](O[C@@H]2CCCCO2)[C@H](C)O1,inactive,inactive,inactive
CC1(C)O[C@@H]2C[C@H]3[C@@H]4CCC5=CC(=O)CC[C@]5(C)[C@@]4(F)[C@@H](O)C[C@]3(C)[C@]2(C(=O)CCl)O1,inactive,inactive,inactive
COCCOCCOCCOCCOC,inactive,inactive,inactive
O=C1CC[C@H](C(=O)N2CCCCC2)N1,inactive,inactive,inactive
COC(=O)/C=C\C(=O)O,inactive,inactive,inactive
CCCCCCOC(=O)CC(CC(=O)OCCCCCC)(OC(=O)CCC)C(=O)OCCCCCC,inactive,inactive,inactive
Nc1nc(-c2ccccc2)c(Br)c(=O)[nH]1,inactive,inactive,inactive

SMILES,Potency [1],Potency [2],Potency [3]
N=C(N)S(=O)O,inactive,inactive,inactive
CCCCCCOC(=O)NC(=N)c1ccc(NCc2nc3cc(C(=O)N(CCC(=O)OCC)c4ccccn4)ccc3n2C)cc1,inactive,inactive,inactive
Nc1ccc(S(=O)(=O)Nc2ccccc2)cc1,inactive,inactive,inactive
CCCCOC(=O)CC,inactive,inactive,inactive
Clc1nnc(Cl)c2ccccc12,inactive,inactive,inactive
O=C(Nc1ccc(Cl)cc1)Nc1ccc(Cl)c(C(F)(F)F)c1,inactive,inactive,inactive
O=C(/C=C/c1ccc(O)c(O)c1)O[C@@H]1C[C@@](OC(=O)/C=C/c2ccc(O)c(O)c2)(C(=O)O)C[C@@H](O)[C@@H]1O,inactive,inactive,inactive
O=C1N(c2ccccc2)c2ccccc2C1(Cc1ccncc1)Cc1ccncc1,inactive,inactive,inactive
CC(=O)Nc1ncc([N+](=O)[O-])s1,inactive,inactive,inactive
Cc1cccc(O)c1N,inactive,inactive,inactive
NC(=O)N1c2ccccc2CC(=O)c2ccccc21,inactive,inactive,inactive
OCCN1CN(CCO)CN(CCO)C1,inactive,inactive,inactive
OCCCO,inactive,inactive,inactive
OC[C@@H](O)[C@H](O)[C@@H](O)[C@@H](O)CO,inactive,inactive,inactive
OCCCS,inactive,inactive,inactive
CC1CCN(CCCC(=O)c2ccc(F)cc2)CC1,inactive,inactive,inactive
Nc1ccc(Oc2ccc(N)c(N)c2)cc1,inactive,inactive,inactive
CCCCCCC(=O)OCC,inactive,inactive,inactive
CCCCCCCCCCCCCCCCCC[N+](C)(C)Cc1ccccc1,28.5 µM (active),71.7 µM (active),inactive
CC1(C)OC(=O)Nc2ccc(Br)cc21,inactive,inactive,inactive
N[C@H]1C(O)O[C@H](CO)[C@@H](O)[C@@H]1O (some centres undefined),inactive,inactive,inactive
O=c1[nH]cnc2ccccc12,inactive,inactive,inactive
